Values without a mark were called inactive. How the calls were made is not given here.
Molecular target: L-lactate dehydrogenase (Plasmodium falciparum (isolate CDC / Honduras)) (UniProt Q27743)
Assay: PfLDH activity inhibition – cell lysate, 3D7 strain, counter-screen for P. falciparum growth inhibition project (AID 2304);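 further: 0% = vehicle and 100% = reference inhibitor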
Details: P. falciparum 3D7 crude extract, LDH APAD/NBT absorbance; at 2 µM; stronger effect = higher value

Sequence of L-lactate dehydrogenase (Plasmodium falciparum (isolate CDC / Honduras)) (Q27743 whole entry, looked up): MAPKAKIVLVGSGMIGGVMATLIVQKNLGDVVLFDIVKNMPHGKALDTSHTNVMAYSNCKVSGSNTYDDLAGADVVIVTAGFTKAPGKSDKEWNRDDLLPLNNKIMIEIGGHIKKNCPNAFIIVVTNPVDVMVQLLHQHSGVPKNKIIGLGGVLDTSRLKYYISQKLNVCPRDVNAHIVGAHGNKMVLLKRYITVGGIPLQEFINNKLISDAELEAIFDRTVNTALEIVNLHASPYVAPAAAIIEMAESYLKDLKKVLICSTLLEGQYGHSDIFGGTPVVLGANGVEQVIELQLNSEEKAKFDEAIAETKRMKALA

| Compound | inhibition [%] |
| --- | --- |
| CN1C(C)(C)CC(NC(=O)c2ccc(-c3nc4ccc(Cl)cc4[nH]3)cc2)CC1(C)C | -3 |
| Cc1cccc(CNc2nc(C)cc(N[C@@H](CC(C)C)C(=O)NCCOc3ccccc3)n2)c1 | -1 |
| COc1ccc(CCNC(=O)c2cc3c(=O)n4cccc(C)c4nc3n(C)c2=N)cc1 | 4 |
| COc1ccc2nccc([C@@H](O)CN3CCC(NC(=O)C(c4ccsc4)N4CCN(c5ccccc5)CC4)CC3)c2c1 (stereo not given in full) | -8 |
| CCOc1ccc(-n2nc3c(Cl)nnc(-c4ccccc4)c3c2-c2ccccc2)cc1 | 9 |
| CCCNCc1ccc(-c2ccc(CN(CCOC)C(=O)c3ccco3)cc2)nc1 | -7 |
| Cc1nc(N)nc(N)c1OCc1cccc2ccccc12 | -1 |
| O=C(Nc1ccc(OC(F)(F)F)cc1)Nc1ccc([N+](=O)[O-])cc1 | 3 |
| CC(C)(C)CCN1CCC(NC(=O)c2ccc(-c3cccc(C(F)(F)F)c3)s2)CC1 | -2 |
| C=CCNC(CCCCC)c1ccc(OCCOc2ccc(C(CCCCC)NCC=C)cc2)cc1 (stereo not given) | -6 |
| CC(C)(C)c1ccc(NC(=O)c2cccc(CN3CCCN(Cc4cccc(O)c4)CC3)c2)cc1 | 4 |
| O=C(Nc1ccc(C(F)(F)F)cc1)c1ccc(S(=O)(=O)NC2CCCN(CC3CCCCC3)C2)cc1 (stereo not given) | -5 |
| Cc1ccoc1C(=O)Nc1ccc(-c2cccc(-c3nc4c(C)cccc4[nH]3)c2)cc1 | -4 |
| CS(=O)(=O)N(c1ccc(F)cc1)c1cc(C(=O)N[C@@H](Cc2ccccc2)[C@H](O)CNCc2cccc(C(F)(F)F)c2)cc(N2CCCC2=O)c1 | -1 |
| Cc1[nH]nc2ccc(-c3cc(OC[C@@H](N)Cc4ccccc4)cnc3-c3ccc(OCc4cccc(F)c4)cc3)cc12 | -5 |
| Cc1ccc2[nH]c(-c3ccc(/C=C/C(=O)NC4CCN(Cc5ccccc5)CC4)cc3)nc2c1C | 4 |
| CN1CCN(CCCNCc2cccc(-c3ccc(CNCCc4ccccc4)cc3)c2)CC1 | -9 |
| O=C(Nc1ccc2oc(-c3ccc(Br)cc3)nc2c1)c1ccc([N+](=O)[O-])o1 | 2 |
| N#Cc1ccc(-c2ccc(C(=O)NCCCCN3CCC(c4ccc5c(c4OCC(N)=O)CCCC5)CC3)nc2)cc1 | -4 |
| CCN(CC)CCN1C(=O)c2oc3ccc(Cl)cc3c(=O)c2C1c1ccc(SC)cc1 (stereo not given) | -6 |
| O=[N+]([O-])c1cccc(-c2nc(-c3ccc(Br)cc3)[nH]c2-c2ccc(Br)cc2)c1 | 2 |
| COc1cccc(CN2CCC3(CC2)CN(C(=O)Nc2ccc(Cl)c(Cl)c2)C3)c1 | 2 |
| COc1ccc(C(=O)O)cc1OCc1ccccc1 | 3 |
| CNCCNC(=O)C1Cc2c([nH]c3c(C)cccc23)C(c2ccc(Cl)c(Cl)c2)N1 (stereo not given) | -5 |
| Cc1cc2ncc(C(N)=O)c(Nc3ccc(N4CCOCC4)cc3)c2cc1S(C)(=O)=O | -5 |
| NC1=NC(=O)C(=Cc2cn(-c3ccccc3)nc2-c2cccc(S(=O)(=O)N3CCCC3)c2)S1 | 3 |
| N#Cc1ccc(S(=O)(=O)N2C(c3cccc([N+](=O)[O-])c3)C(C(=O)c3ccccc3)N(C3CCCCC3)C2c2cccc([N+](=O)[O-])c2)cc1 (stereo not given) | -1 |
| Nc1ncc(-c2ccccc2)cc1/C=C/c1cccnc1 | -2 |
| O=C(/C=C/c1ccc(Cl)cc1)NCCCCCN1CCCN(C(=O)Nc2ccc(F)c(Cl)c2)CC1 | 1 |
| Ic1cc(Nc2ncnc3ccsc23)ccc1OCc1ccccc1 | 4 |

Reference: PubChem BioAssay
